Screening results from PubChem.
nsP2pro inh: CHIKV nsP2 protease inhibition, primary qHTS. Potency, µM (series often up to 24.9 µM), for inactives: at the highest dose activity change, negative = inhibition, most hits filed as inhibitors. FRET peptide cleavage, nsP2pro, fluorescence 1 h. actives 1.1% (n = 31,000); also: nearly all actives have a fitted effect of over 60% in size
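Recombinant nsP2pro (150 nM) was preincubated with compound 15 min at room temperature in 10 mM Tris-HCl pH 8.0, 0.01% Tween 20. Peptide 2 FRET substrate (2.5 uM) was then added and fluorescence read after 1 h. Seven-point series, up to 25 uM.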
nsP2 cell sec: secondary cell-based test for CHIKV nsP2 protease inhibitors; actives 10% (n = 450); cell-based CHIKV nsP2 protease reporter assay; shares compounds with nsP2pro inh; Potency, µM (series often up to 51.1 µM), without a hit: at the highest dose activity change, negative = inhibition, usual class: inhibitors; AID 1964100; also: nearly all actives have a fitted effect of over 70% in size
CHIKV NSP2 FL: inhibits full-length CHIKV NSP2 enzyme. shares compounds with nsP2pro inh. Full-length CHIKV NSP2 protease enzymatic counterscreen. Potency, µM (highest dose often 50.7 µM), inactives show at the top dose activity change, negative = inhibition, usual class: inhibitors. actives 39% (n = 410). AID 1964101; also: nearly all actives have a fitted effect of over 65% in size
Furin counter: human furin inhibition, counterscreen for nsP2pro inhibitors; shares compounds with nsP2pro inh; Recombinant human furin enzymatic counterscreen, fluorogenic substrate; Potency, µM (highest dose often 50.6 µM), for inactives: top-dose activity change, negative = inhibition, most hits filed as inhibitors; actives 6% (n = 410)
NS23 peptide cs: nsP2pro inhibition on native NS2/3 peptide substrate; shares compounds with nsP2pro inh; Purified CHIKV nsP2 protease, endogenous NS2/3 peptide cleavage; Potency, µM (doses to about 51 µM), without a hit: at the highest dose activity change, negative = inhibition, usual class: inhibitors; actives 34% (n = 410); also: nearly all actives have a fitted effect of over 55% in size
Papain counter: inhibits papain in a CHIKV nsP2 protease selectivity counterscreen | actives 5% (n = 410) | AID 1964104 | shares compounds with nsP2pro inh | purified papain protease activity, enzymatic inhibition | Potency, µM (doses to about 51 µM), for inactives: top-dose activity change, negative = inhibition, hits mostly inhibitors
Target sequence (P00784 whole entry, looked up): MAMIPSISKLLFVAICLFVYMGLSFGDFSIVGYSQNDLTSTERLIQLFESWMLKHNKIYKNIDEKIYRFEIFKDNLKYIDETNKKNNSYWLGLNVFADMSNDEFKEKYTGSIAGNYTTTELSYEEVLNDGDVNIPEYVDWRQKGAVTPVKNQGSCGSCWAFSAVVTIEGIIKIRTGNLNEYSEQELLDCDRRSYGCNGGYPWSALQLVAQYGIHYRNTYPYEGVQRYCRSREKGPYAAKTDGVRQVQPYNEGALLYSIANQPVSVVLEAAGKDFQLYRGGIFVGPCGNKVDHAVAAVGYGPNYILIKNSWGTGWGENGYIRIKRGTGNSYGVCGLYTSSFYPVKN
nsP2pro confirm: confirmation of CHIKV nsP2 protease inhibitors. shares compounds with nsP2pro inh. CHIKV nsP2 protease enzymatic activity, qHTS. Potency, µM (highest dose often 25.5 µM), for the others: at the top dose activity change, negative = inhibition, hits mostly inhibitors. actives 43% (n = 410). AID 1964105; also: nearly all actives have a fitted effect of over 75% in size
HCV NS3 4A cs: inhibits HCV NS3/4A protease in an nsP2pro selectivity counterscreen; shares compounds with nsP2pro inh; HCV NS3/4A protease biochemical counterscreen; Potency, µM (titrated, usually from 50.9 µM), usual class: inhibitors; actives 20% (n = 410); also: nearly all actives have a fitted effect of over 55% in size
* hit, by the source's call; i = inactive; ? = inconclusive; ! = not active in a repeat; [ ] = dose if it differs, or a comment. This excerpt belongs to a sample that is enriched for hits. Calls follow the shape of the full dose curve. % is scaled to controls: 0 for no effect and ±100 for the full control effect; potency is read from the fitted curve at half-maximal effect.

SMILES | nsP2pro inh | others
COCc1nc(CCNC(=O)NCCc2ccccc2)no1 | -1.6%
O=C(Nc1ccc(-c2nc3ccccc3[nH]2)cc1)c1ccc(Cl)c(Cl)c1 | -17.7%
CCC(=O)O[C@H]1CC[C@H]2[C@@H]3CC[C@H]4CC(=O)[C@H](C)C[C@]4(C)[C@H]3CC[C@]12C | -10.5%
CC(C)(C)c1cc(O)c(CN)c(C(C)(C)C)c1 | -6.4%
CC/C(C)=C/C(=O)OC1C(OC2(C)CCC3C(C4C(C)CCC42)C3(C)C)OC(C)C(O)C1O (stereo unspecified) | ? | nsP2 cell sec=?;CHIKV NSP2 FL=4.8%[17.3 µM];Furin counter=-17.0%[17.3 µM];NS23 peptide cs=-1.6%[17.2 µM];Papain counter=?;nsP2pro confirm=-9.8%[8.62 µM];HCV NS3 4A cs=i
COc1ccc(CCN2CCCC(CN(C)Cc3cnc[nH]3)C2)cc1 (stereo unspecified) | i
C=C1C2CCC3C(CCC4[C@@]3(C)CCC[C@@]4(C)C(=O)O)(C2)[C@@H]1OC(=O)/C(C)=C\C (stereo partly specified) | 1.36µM* | nsP2 cell sec=5.6%[17.6 µM];CHIKV NSP2 FL=15.5%[17.3 µM];Furin counter=-13.2%[17.3 µM];NS23 peptide cs=10.7%[17.2 µM];Papain counter=-20.9%[17.2 µM];nsP2pro confirm=-19.9%[8.62 µM];HCV NS3 4A cs=i
O=C(c1ccccn1)N1C[C@@H]2C[C@H](C1)c1ccc(NS(=O)(=O)c3cccc(F)c3)c(=O)n1C2 | -5.8%
CCc1nc2ccc(C(=O)N3CCN(c4cccc(OC)c4)CC3)cc2nc1CC | -12.7%
O=C(O)C1CCc2cc(C3CCCCC3)c(Cl)cc21 (stereo unspecified) | 6.0%
CCNC(=O)[C@@H]1CCCN1C(=O)[C@H](CCCN=C(N)N)NC(=O)[C@H](CC(C)C)NC(=O)[C@@H](C)NC(=O)[C@H](Cc1ccc(O)cc1)NC(=O)[C@H](CO)NC(=O)[C@H](Cc1c[nH]c2ccccc12)NC(=O)[C@H](Cc1cnc[nH]1)NC(=O)[C@@H]1CCC(=O)N1 | 61.2%[10 µM]
c1ccc(-c2cnc(Nc3ccc(OCCN4CCCC4)cc3)s2)cc1 | 127.2%
O=C(CC1CCCC1)N1C[C@@H](CO)[C@@H]2Oc3ccc(Cl)cc3[C@@H]21 | -3.1%
N#Cc1ccc(O[C@@H]2c3ccccc3C[C@H]2N2CCC[C@@H](N)C2)c(Cl)c1 | 36.3%
CCC(C)C(N)C1=NC(C(=O)N[C@@H](CC(C)C)C(=O)N[C@H](CCC(=O)O)C(=O)N[C@H](C(=O)N[C@H]2CCCCNC(=O)[C@H](CC(N)=O)NC(=O)[C@@H](CC(=O)O)NC(=O)[C@H](Cc3cnc[nH]3)NC(=O)[C@@H](Cc3ccccc3)NC(=O)[C@H]([C@@H](C)CC)NC(=O)[C@@H](CCCN)NC2=O)[C@@H](C)CC)CS1 (stereo partly specified) | 0.216µM*! | nsP2 cell sec=11.7%[17.6 µM];CHIKV NSP2 FL=0.142µM*;Furin counter=7.98µM*;NS23 peptide cs=1.13µM*;Papain counter=3.18µM*;nsP2pro confirm=0.219µM*;HCV NS3 4A cs=7.98µM*
CCN1C(=O)c2ccccc2Sc2ccc(NC(=O)c3cccc(C)c3)cc21 | -4.5%
O=C(c1ccc2ncccc2c1)N1CCOC(c2ccc(Cl)c(Cl)c2)C1 (stereo unspecified) | 2.9%
Cc1nccn1CCC(C(N)=O)(c1ccccc1)c1ccccc1 | 10.7%
O=C(O[C@@H]1Cc2c(O)cc(O)cc2O[C@@H]1c1ccc(O)c(O)c1)c1cc(O)c(O)c(O)c1 | ? | nsP2 cell sec=-24.1%;CHIKV NSP2 FL=23.1µM*;Furin counter=-6.3%;NS23 peptide cs=14.6µM*;Papain counter=-25.9%;nsP2pro confirm=?;HCV NS3 4A cs=?
CCN(CC)C(=O)[C@@H]1CCC[C@@H](NC(=O)c2ccc(OC)cc2)CN(C)C(=O)C1 | i
O=C(Cc1nnc(-c2cc3ccccc3[nH]2)s1)Nc1cc(C(F)(F)F)ccc1Cl | -5.3%
COc1cccc2sc(N(Cc3cccnc3)C(=O)C3COc4ccccc4O3)nc12 (stereo unspecified) | -16.2%
CC1(C)CC[C@]2(C(=O)O[C@@H]3O[C@H](CO)[C@@H](O)[C@H](O)[C@H]3O)CC[C@]3(C)C(=CCC4[C@@]5(C)CC[C@H](O[C@@H]6O[C@H](C(=O)O)[C@@H](O)[C@H](O[C@@H]7O[C@H](CO)[C@H](O)[C@H](O)[C@H]7O)[C@H]6O)C(C)(C)C5CC[C@]43C)C2C1 (stereo partly specified) | -1.4%[5.1 µM]
Cc1c(Cl)cccc1NC(=O)c1cc2sccc2n1Cc1ccc(F)cc1 | 7.94µM* | nsP2 cell sec=?;CHIKV NSP2 FL=5.8µM*;Furin counter=-18.3%;NS23 peptide cs=16.3µM*;Papain counter=-8.2%;nsP2pro confirm=7.98µM*;HCV NS3 4A cs=8.19µM*
COc1ccc(CC(=O)N2CCC(c3n[nH]c(=O)n3Cc3ccc(F)cc3)CC2)cc1 | i
SMILES | nsP2pro inh | others
FC(F)(F)c1cccc(N2CCN(C(=S)Nc3cccnc3)CC2)c1 | -7.2%
CCCNC(=O)CN1CCN(c2ccc(NC(=O)c3ccc(OC)cc3)cc2C(=O)O)CC1 | 4.47µM* | nsP2 cell sec=?;CHIKV NSP2 FL=4.11µM*;Furin counter=?;NS23 peptide cs=13µM*;Papain counter=2.4%;nsP2pro confirm=7.11µM*;HCV NS3 4A cs=2.91µM*
CCCCCCCCCCCCCCCCCC(=O)NCCCC[C@H](NC(=O)CC[C@@H](NC(=O)[C@H](C)NC(=O)[C@@H](C)O[C@H]1[C@H](O)[C@@H](CO)OC(O)[C@@H]1NC(C)=O)C(N)=O)C(=O)O (stereo partly specified) | -7.8%
COc1c(C)cc(NC(=O)c2nn(Cc3ccc(F)cc3)c3c2CN(C(=O)c2ccc[nH]2)C[C@]3(C)C(N)=O)cc1C | 9.9%[5.1 µM]
CC(C)CN1CCN(C(=O)CC2CCN(S(C)(=O)=O)C2)CC1 (stereo unspecified) | -0.1%
Clc1ccc(N2C[C@H]3CC[C@@H](C2)N3)nn1 | 4.95µM* | nsP2 cell sec=1.2%;CHIKV NSP2 FL=4.11µM*;Furin counter=?;NS23 peptide cs=14.6µM*;Papain counter=?;nsP2pro confirm=3.57µM*;HCV NS3 4A cs=i
CCCCCC[C@@H](O)C/C=C\CCCCCCCC(=O)O | -13.8%
CC1CC(=O)[C@]2(O)C(C(=O)OCCc3ccc(O)c(O)c3)=CO[C@@H](O[C@@H]3O[C@H](CO)[C@@H](O)[C@H](O)[C@H]3O)[C@H]12 (stereo partly specified) | 3.83µM* | nsP2 cell sec=-6.4%[17.6 µM];CHIKV NSP2 FL=10.1%[17.3 µM];Furin counter=-7.4%[17.3 µM];NS23 peptide cs=-14.8%[17.2 µM];Papain counter=-0.7%[17.2 µM];nsP2pro confirm=?;HCV NS3 4A cs=4µM*
O=C1CCCC2=C1C(c1[nH]ncc1Cl)NC(=NCc1ccoc1)N2 (stereo unspecified) | -7.6%
NC(=O)c1c(-c2ccccc2)no[n+]1[O-] | -15.9%
CN(Cc1ccccc1)C(=O)CC1CCN(C(=O)Cc2ccccc2)C1 (stereo unspecified) | 6.0%
Cc1csc(NC(=O)c2ccc(COc3cccc(Cl)c3)o2)n1 | -0.2%
COc1ccc([N+](=O)[O-])c(S(=O)(=O)c2ccc(Cl)cc2)n1 | 6.31µM* | nsP2 cell sec=2.06µM*;CHIKV NSP2 FL=23.1µM*;Furin counter=-1.2%;NS23 peptide cs=5.8µM*;Papain counter=-10.5%;nsP2pro confirm=-97.8%;HCV NS3 4A cs=i
